Experimental data taken from PubChem BioAssay (NCI).
Compounds without any hit were thinned out: in the full panel of roughly 79,000, 15% have a hit. Activity calls are given as the source filed them. Cut-off read from the data, not from the text of the source: active = growth inhibition above about 70%; inactive = the rest.

Assays:
[1] = NCI Yeast Anticancer Drug Screen. Data for the rad50 strain (AID 155);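 note: 0% = growth of vehicle-only cultures of the same strain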; settings: S. cerevisiae rad50 strain growth inhibition, stronger effect = higher value
Outline: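 Cells are treated with compound, grown, and their growth is then scored against vehicle-only cultures of the same repair-deficient yeast strain.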

[2] = NCI Yeast Anticancer Drug Screen. Data for the mec2-1 strain (AID 157); settings: S. cerevisiae mec2-1 strain, stronger effect = higher value
Outline: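 Yeast mec2-1 mutant treated with compound. Readout: growth inhibition vs vehicle controls.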

[3] = NCI Yeast Anticancer Drug Screen. Data for the sgs1 mgt1 strain (AID 161);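 note: 0% = growth of cultures given vehicle only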; settings: S. cerevisiae sgs1 mgt1 strain, stronger effect = higher value
Outline: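 Read-out: growth inhibition vs vehicle controls. Cells: mutant yeast strain deficient in DNA damage repair.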

[4] = NCI Yeast Anticancer Drug Screen. Data for the cln2 rad14 strain (AID 165);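 note: 0% = growth equal to vehicle treated cultures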; settings: S. cerevisiae cln2 rad14 strain, stronger effect = higher value
Outline: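 cln2 rad14 yeast strain; compound exposure; growth inhibition read vs vehicle controls.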

[5] = NCI Yeast Anticancer Drug Screen. Data for the bub3 strain (AID 167); settings: S. cerevisiae bub3 mutant strain, stronger effect = higher value
Outline: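 Part of a panel of yeast mutants defective in DNA damage repair or cell cycle regulation. Each strain is grown with compound, and inhibition is calculated relative to solvent-treated cultures.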

[6] = NCI Yeast Anticancer Drug Screen. Data for the mlh1 rad18 strain (AID 175); settings: S. cerevisiae mlh1 rad18 strain growth inhibition, stronger effect = higher value
Outline: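 Yeast w/ defined DNA-repair lesions; compound exposure; growth vs vehicle controls → % inhibition.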

[7] = at 5.0 µM (retest, dose inferred, filed as 0.5)
[8] = at 50.0 µM (retest, dose inferred, filed as 5.0)

| SMILES | growth inhibition [1, 7] | growth inhibition [1, 8] | growth inhibition ([1]; at 50.0 µM) | growth inhibition [2, 7] | growth inhibition [2, 8] | growth inhibition ([2]; at 50.0 µM) | growth inhibition [3, 7] | growth inhibition [3, 8] | growth inhibition ([3]; at 50.0 µM) | growth inhibition [4, 7] | growth inhibition [4, 8] | growth inhibition ([4]; at 50.0 µM) | growth inhibition [5, 7] | growth inhibition [5, 8] | growth inhibition ([5]; at 50.0 µM) | growth inhibition [6, 7] | growth inhibition [6, 8] | growth inhibition ([6]; at 50.0 µM) |
| --- | --- | --- | --- | --- | --- | --- | --- | --- | --- | --- | --- | --- | --- | --- | --- | --- | --- | --- |
| CCC(c1ccc(O)cc1)C(CC)c1ccc(OCC(N)=O)cc1 (centres undefined) | 10% (inactive) | -5% (inactive) | 90.1% (active) | 0% (inactive) | -10% (inactive) | 80.5% (active) | -16% (inactive) | 7% (inactive) | 89.8% (active) | -18% (inactive) | -22% (inactive) | 78.8% (active) | -15% (inactive) | 27% (inactive) | 93% (active) | 20% (inactive) | 44% (inactive) | 91.3% (active) |
| CN(C)C(=S)/N=c1\ss/c(=N\C(=S)N(C)C)n1Cc1ccco1 | -2% (inactive) | 2% (inactive) | 12.2% (inactive) | -2% (inactive) | 0% (inactive) | -10.7% (inactive) | -2% (inactive) | 4% (inactive) | -2.7% (inactive) | -4% (inactive) | 3% (inactive) | 9.1% (inactive) | 0% (inactive) | -1% (inactive) | -3.05% (inactive) | -1% (inactive) | 2% (inactive) | -3.15% (inactive) |
| CC(=O)N(C)c1ccc(/C=C2\C=Cc3ccccc32)cc1 | 9% (inactive) | 91% (active) | 41.2% (inactive) | 4% (inactive) | 94% (active) | 39.7% (inactive) | 10% (inactive) | 93% (active) | 26.3% (inactive) | -4% (inactive) | 81% (active) | 32.8% (inactive) | 7% (inactive) | 94% (active) | 72.2% (active) | 11% (inactive) | 92% (active) | 56.3% (inactive) |
| O=C(Nc1ccc(F)cc1)N1CCCCC1 | 41% (inactive) | 43% (inactive) | 8.15% (inactive) | 36% (inactive) | 29% (inactive) | 47% (inactive) | 40% (inactive) | 42% (inactive) | 36.9% (inactive) | 29% (inactive) | 31% (inactive) | 9.25% (inactive) | 41% (inactive) | 70% (active) | 17.3% (inactive) | 43% (inactive) | 39% (inactive) | 33.1% (inactive) |
| C=COCCN1CCN(CCCN2c3ccccc3Sc3ccc(C(F)(F)F)cc32)CC1 | -4% (inactive) | 99% (active) | 99.5% (active) | -4% (inactive) | 99% (active) | 99% (active) | -1% (inactive) | 99% (active) | 99.7% (active) | -2% (inactive) | 99% (active) | 98.7% (active) | 1% (inactive) | 99% (active) | 98.5% (active) | 1% (inactive) | 99% (active) | 99.3% (active) |
| COC(=O)CCC(=O)N1C/C(=C\c2ccccc2)C(=O)/C(=C/c2ccccc2)C1 | 5% (inactive) | 41% (inactive) | 88.6% (active) | 23% (inactive) | 42% (inactive) | 95.3% (active) | 5% (inactive) | 56% (inactive) | 92.5% (active) | 9% (inactive) | 19% (inactive) | 16.5% (inactive) | 2% (inactive) | 22% (inactive) | 92.5% (active) | 7% (inactive) | 38% (inactive) | 95% (active) |
| COc1ccc(C2=NN(c3ccccc3)C[N+](c3ccc(C)cc3)=N2)cc1 | 6% (inactive) | 98% (active) | 97.5% (active) | -14% (inactive) | 99% (active) | 98.2% (active) | -3% (inactive) | 98% (active) | 98.5% (active) | 12% (inactive) | 98% (active) | 97.9% (active) | -1% (inactive) | 99% (active) | 98.2% (active) | 13% (inactive) | 98% (active) | 97.8% (active) |
| CCCN1CCN(c2ccc([N+](=O)[O-])c3no[n+]([O-])c23)CC1 | 97% (active) | 99% (active) | 89% (active) | 97% (active) | 99% (active) | 93.3% (active) | 92% (active) | 99% (active) | 89.5% (active) | 52% (inactive) | 99% (active) | 80.3% (active) | 58% (inactive) | 98% (active) | 90.2% (active) | 97% (active) | 99% (active) | 88.6% (active) |
| Cc1ccc(S(=O)(=O)OCCCCOS(=O)(=O)c2ccc(C)cc2)cc1 | 0% (inactive) | 4% (inactive) | 76% (active) | -7% (inactive) | -3% (inactive) | 26.1% (inactive) | -6% (inactive) | 4% (inactive) | 15.7% (inactive) | 2% (inactive) | -5% (inactive) | 28.4% (inactive) | -2% (inactive) | 2% (inactive) | -17.2% (inactive) | 2% (inactive) | 1% (inactive) | 15.1% (inactive) |
| O=CCCCc1cc2c(cc1Br)CCC2 | 0% (inactive) | 62% (inactive) | 60.9% (inactive) | 14% (inactive) | 62% (inactive) | 70.9% (active) | 11% (inactive) | 73% (active) | 64.2% (inactive) | 10% (inactive) | 82% (active) | 72.2% (active) | 23% (inactive) | 92% (active) | 77.5% (active) | 21% (inactive) | 91% (active) | 50.4% (inactive) |
| Cc1cc(NC(=S)SCc2ccc(F)cc2)ccc1Br | 49% (inactive) | 99% (active) | 90.7% (active) | 32% (inactive) | 100% (active) | 92.8% (active) | 58% (inactive) | 100% (active) | 91.8% (active) | 46% (inactive) | 99% (active) | 90.7% (active) | 56% (inactive) | 100% (active) | 92.3% (active) | 33% (inactive) | 98% (active) | 91.4% (active) |
| COC(=O)C1(Cc2ccccc2)Cc2c(C)ccc(C)c2C1=O (centres undefined) | -4% (inactive) | 12% (inactive) | 43.1% (inactive) | -3% (inactive) | 16% (inactive) | 19.2% (inactive) | 13% (inactive) | 42% (inactive) | 61.6% (inactive) | -1% (inactive) | 2% (inactive) | 39.2% (inactive) | 28% (inactive) | 62% (inactive) | 64.2% (inactive) | -2% (inactive) | 13% (inactive) | 70.2% (active) |
| COC(=O)C(CCC(=O)Cc1ccccc1)N1C(=O)c2ccccc2C1=O (centres undefined) | 6% (inactive) | 67% (inactive) | 70% (inactive) | 1% (inactive) | 91% (active) | 56.9% (inactive) | 16% (inactive) | 87% (active) | 81.6% (active) | 10% (inactive) | 43% (inactive) | 1.4% (inactive) | 8% (inactive) | 86% (active) | 76% (active) | 16% (inactive) | 89% (active) | 88% (active) |
| O=C1C=CC(=Nc2ccc(O)c3ncccc23)c2cccnc21 | 34% (inactive) | 92% (active) | 94% (active) | 11% (inactive) | 96% (active) | 95% (active) | 29% (inactive) | 96% (active) | 95.2% (active) | -1% (inactive) | 95% (active) | 86.7% (active) | 17% (inactive) | 94% (active) | 95.6% (active) | 50% (inactive) | 95% (active) | 92.4% (active) |
| COC(=O)c1c(C)cccc1C1CN=NC12Cc1ccccc1C2=O (centres undefined) | 24% (inactive) | 32% (inactive) | 3.9% (inactive) | 16% (inactive) | 12% (inactive) | 6.25% (inactive) | 23% (inactive) | 38% (inactive) | 32.9% (inactive) | 24% (inactive) | 16% (inactive) | 30.8% (inactive) | 25% (inactive) | 30% (inactive) | 19.6% (inactive) | 23% (inactive) | 29% (inactive) | -32.9% (inactive) |
| CCOc1cc2c(OCc3ccccc3)cc3c4cc(OC)c(OC)cc4c[n+](C)c3c2cc1OC | 98% (active) | 99% (active) | 59.6% (inactive) | 96% (active) | 99% (active) | 46.2% (inactive) | 97% (active) | 99% (active) | 50.8% (inactive) | 97% (active) | 99% (active) | 55% (inactive) | 97% (active) | 99% (active) | 50.3% (inactive) | 97% (active) | 99% (active) | 50.1% (inactive) |
| CC(C)[CH2][Ge]([Cl])([Cl])[Cl] | 1% (inactive) | -8% (inactive) | 98.5% (active) | 2% (inactive) | -2% (inactive) | 98.8% (active) | 3% (inactive) | -15% (inactive) | 98.7% (active) | -2% (inactive) | -14% (inactive) | 98.5% (active) | 3% (inactive) | -3% (inactive) | 99% (active) | 1% (inactive) | 1% (inactive) | 99% (active) |
| O=c1c2c3c(sc2nc2n1N=C(c1ccc(Br)cc1)CS2)CCCC3 | 1% (inactive) | -11% (inactive) | 21.2% (inactive) | -3% (inactive) | -11% (inactive) | -0.4% (inactive) | -5% (inactive) | -1% (inactive) | -22.8% (inactive) | 17% (inactive) | 10% (inactive) | -32.2% (inactive) | 11% (inactive) | -10% (inactive) | -24.5% (inactive) | -10% (inactive) | -6% (inactive) | -25.4% (inactive) |
